The text below walks through data of PubChem BioAssay AID1159506 (National Center for Advancing Translational Sciences (NCATS), 2015).

In all, about 59,000 sequences were measured (the read-out: median about -0.00055, lowest 2% from about -2 on). Only a selection was taken, and the lowest values are over-represented in it overall.

The assay can be described thus: Identification of proteins required for the processing of the EWS-FLI1 nascent transcript.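 Also: robust z of luciferase light less the median z of siRNAs with the same seed.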 The note with it: TC32 Ewing sarcoma NR0B1-luc vs CMV-luc (EWS-FLI1 target promoter against control promoter), 48 h; screened at 20 nM (by protocol). The method, boiled down:
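Genome-wide siRNA screen (Ambion v4.1, three siRNAs per gene, 20 nM final, RNAiMax) in Ewing sarcoma TC32 cells carrying NR0B1-promoter or CMV-promoter luciferase; OneGlo luciferase read 48 h post-transfection. Data normalized, z-score-MAD transformed and seed-adjusted.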
For the sequence UGACAAAUCACUGUAUGUC against ZIM2, the seed-corrected z-score was -0.582. To UUCGCUGUCACUGUGGUUG against FAM134C belongs -1.48; to UCAGAUUUCAGAUCUUUGA against ANXA11, 0.136; to UGCUGUUAGUUUGUGAUGC against LOC729254, 0.247. On to AUCAUAGCAACAGUGCUGC against IGFL1, for which the seed-corrected z-score is -2.6. To UCGAUAUCAACUUUUGCCG against CEP192 belongs -0.779; to AUCUUGUUCCGCAUGGUCU against AMOTL2, 0.501; to UUCAUUAUCAUCUAGGUGG against ACTR5, -0.49. The value for AUUGAUGUAAUCUCCGUCC against PTPN7 was -1.34.

In turn, UUUUGUUGUGAGCUGAUGC against SF3B4 gave a seed-corrected z-score of -3.

Consider UUUGCAAUUGAGGUGAGGC against ANP32D, for which the seed-corrected z-score is -0.262. Regarding AGAGUUUCUGGUAUAGACC against TAS2R38, the seed-corrected z-score was -2.98. Turning to UGCAGUACUGAAGAUAACG against EOGT, the seed-corrected z-score is -1.09. To UAUGGAAAAAUUAAUCUGU against RAC1 belongs -0.118.

In turn, UACUGGUCCACGGAGAUUU against CSPG4 came in with a seed-corrected z-score of 0.0797. For the sequence UUAAGAGUGACUCAAUUUG against MGAT2, the seed-corrected z-score is -0.219. To UCAGGUACGACUUUCGAUA against C1orf109 belongs -1.21; to UUCUUUAUAGGCAUAGGCU against RPH3A, -2.08.

The sequence UCUGGAUCUGGUUUGCUGC against ZBTB3 returned a seed-corrected z-score of -1.18. AGUGAUGAAAGCAAAGUAG against KCNK16 had a seed-corrected z-score of 0.908. UUCUGUGGAAGAUUUCUGG against TOP3A showed a seed-corrected z-score of -0.163. The value for UCCUUUACCGAUUUCAGUU against XRCC3 was -0.609; that for UAGGUUGUGACUGGUGGUG against ARID5A was -3.43; that for UUCGUUAGGUUUCCUUUCG against HIVEP2 was -0.393. UUUAGAGGGACUCUUGUUU against HMGA2 came in with a seed-corrected z-score of -1.74. The value for AAGCUUCUCAUUAAUGCCC against CYB561A3 was -1.26. As to UACAGUAAUAGUGAGGCAG against GYPB, the seed-corrected z-score is 2.32. The value for UUAGAGAAUAUGCCCAUGA against FGD3 was -1.11; that for AAAGUUGCAGUUGGUCUCC against ZACN was -3.49. The value for UCUCGAGUUAUGUGGUUGG against RAD51D was 0.265; that for UCCCGUAAAACAGAGACAC against OR2C3 was -0.66; that for UAAGUAACCCAAGUAUUGC against C2orf69 was 0.361. The value for UGCAUGGUGAUAGUCAGGU against CD7 was -0.0598; that for AAAUGUACAGGGAUCCAGG against ACCSL was -2.2. AAACACUCCACUGAUGUGC against IFT140 registered a seed-corrected z-score of -0.256. With UUUAGUGUCAGUUGAUUUG against CPXCR1, the seed-corrected z-score was 0.162.
